According to PubChem BioAssay AID588334 (Broad Institute, 2011):
Hit rate of the full screen: of about 300,000 compounds, about 2,300 (0.77%) were called active. This is one part of a sample in which actives are shown more often than they occur.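 Rule for the calls: active = mean activation of at least 80% with every replicate also reaching 80%; inconclusive = mean reaches 80% but some replicate falls short; inactive = the rest.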 Where a SMILES comes first, the peptide text is derived from it. [ ]: non-standard residue; d: D form. ξ: configuration not given here. Ac5c = NC1(C(=O)O)CCCC1; ξS = NC(CO)C(=O)O

Test: MITF-driven TRPM1 luciferase induction in melanoma cells – cell-based, SK-MEL-5, single point, primary screen (AID 588334);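 note: 0% = neutral control wells and 100% = parthenolide positive control wells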
Details: SK-MEL-5 TRPM1-promoter luciferase, 24 h; at 12.5 µM; active compounds read high; % of positive control, neutral wells = 0

activation, inactive:
COc1ccc(CC(=O)NC(C)c2ccc(Cl)c(Cl)c2)cc1S(=O)(=O)N1CCOCC1 (centres undefined) 6.68%, COc1ccc(/C=N/Nc2nc3ccccc3o2)cc1OC 56.1%, Cc1ccc(CSc2nnc(-c3cnccn3)n2C)cc1 12.1%, CCCN(CCC)S(=O)(=O)c1cc2c(cc1Br)CCN2C(=O)CC 3.88%, O=C(OCCOc1ccccc1Cl)c1cc(S(=O)(=O)N2CCCCC2)ccc1N1CCOCC1 -10.6%, Cc1cc(NC(=O)c2ccc(F)cc2)ccc1NC(=O)c1ccco1 10.4%, N#CC(=C1SC=CS1)c1nc(-c2ccccc2)cs1 47.6%, CCCCN1CC(COc2ccccc2)Oc2cccc(F)c2S1(=O)=O (centres undefined) -2.06%, CCOC(=O)C1=CN(Cc2ccc(Br)cc2)S(=O)(=O)N(C)C1C (centres undefined) -0.639%, Cc1occc1C(=O)NNC(=S)NCC(C)C -2.13%, CCCOc1ccc(C(=O)NCCc2ccccc2)cc1 -2.06%, O=[N+]([O-])c1cccc(C2=NCCS2)c1 -11.6%, Cc1ccc(Cn2c(C)c3cnn(CC(=O)NCCN4CCOCC4)c(=O)c3c2C)cc1 -2.1%, Cc1cccc(C)c1NC(=O)CNC(=O)c1ccc2c(c1)OCCO2 4.28%, Cc1c(NC(=O)c2cc(-c3ccc(Br)cc3)on2)c(=O)n(-c2ccccc2)n1C 6.12%, Cc1cccc(C)c1NC(=S)N1CCCCCC1 -1.99%, COc1ccc(CNCCCn2cnc3c(OCc4ccccc4)ncnc32)cc1 7.28%, CCOC(=O)c1ccccc1OC(=O)Oc1ccccc1C(=O)OCC -22.1%, C=CC[C@H](CC(=O)N(CCO)Cc1ccccc1)C(=O)N[C@@H](COC(=O)[C@@H](CC=C)Cc1ccc(F)cc1)Cc1ccccc1 8.2%, COc1ccc(Cn2cc(CN3CCS(=O)(=O)N(Cc4ccc(-c5cccc(Cl)c5)cc4)C(C)C3=O)nn2)cc1 (centres undefined) 0.982%, Brc1ccc(CSc2ccc(-c3ccco3)nn2)cc1 71.9%, O=C(Cc1ccc(NC(=O)C2CCCN(C(=O)CCc3ccccc3)C2)cc1)Nc1ccc(C(=O)N2CCOCC2)cc1 (centres undefined) 8.07%, COc1ccc2c(c1)CCc1c(C(=O)N3CCc4ccccc4C3)noc1-2 18.4%, COc1ccc(Nc2nnc(C)c3ccccc23)cc1 24.4%, CCCOC(=O)c1[nH]c2c(c1C)C(=O)CC(c1cccs1)C2 (centres undefined) -44.3%, CC(=O)OCC1(O)CC23CCC4c5ccoc5CCC4(C)C2CCC1C3 (centres undefined) -8.62%, CN(C(=O)c1cccc(NC(=O)Cc2ccc(NC(=O)C3CCCN(C(=O)C4CCCC4)C3)cc2)c1)C1CCC1 (centres undefined) -9.98%, Cc1nc2ccc(N)nc2nc1C -1.9%, CSCCC(NS(=O)(=O)c1ccc(C)cc1)C(=O)N(C)CC(=O)Nc1ccccc1Br (centres undefined) -13.8%, Cc1ccc(NC(=O)C(=O)NCc2ccco2)c(C)c1 72.2%, CCCCN(C(=O)CSCc1ccc(C)cc1)c1c(N)n(Cc2ccccc2)c(=O)[nH]c1=O 15.5%, O=C(CC1Sc2ccccc2NC1=O)NNc1ccc(Cl)c(Cl)c1 (centres undefined) 9.23%, COc1cc(OC)cc(-c2c(C#Cc3ccsc3)c3cc(-c4ccc(SC)cc4)ccc3n2C)c1 6.54%, COc1ccc(NC(=S)N2CCCC(CO)C2)c(OC)c1 (centres undefined) -5.46%, CC(C)C[C@H]1CN([C@@H](CC(C)C)CN2CCC[C@@H]2CN2C(=O)C(=O)NC[C@@H]2Cc2ccccc2)C(=O)C(=O)N1CCc1ccccc1 2.67%, CN(CCc1ccccc1)C(=O)c1cccc(NC(=O)Cc2cccc(NC(=O)C3CCCN(C(=O)CCc4ccccc4)C3)c2)c1 (centres undefined) -13.3%, Cc1cccc(C=CC(=O)c2ccc(Cl)cc2)c1 35.1%, Cc1cccc(N2O[C@H]3C=CC2CCCC3)n1 63.6%, CC(=C/c1ccccc1)/C=N/NC(=O)c1cc(C)oc1C 25.1%, CC/C(=C\c1ccc(Cl)cc1)c1ccncc1 -3.21%, COc1ccc(NC(=O)Nc2cccc3cccnc23)cc1 40.1%, COc1ccc(-c2ccc3c(c2)[C@@H]2C[C@H](N(C)S(=O)(=O)c4ccccc4)[C@H]([C@H](C)O)C(=O)N2CC3)cc1 -7.92%, O=C(O)c1ccc(S(=O)(=O)c2ccccc2)s1 -11%, Cc1ccc2sc(NNC(=O)c3ccc4c(c3)OCCO4)nc2c1C -0.623%, CS(=O)(=O)N1CCN(C(=O)Cc2ccccc2)CC1 -6.87%, Cc1cc(OCCCC(=O)Nc2cc(S(=O)(=O)N3CCOCC3)ccc2N2CCOCC2)ccc1Cl 2.58%, COc1cc(NC(=O)COC(=O)c2cc(S(=O)(=O)N3CCOCC3)ccc2F)cc(OC)c1 1.31%, Cc1ccc(OCc2cc(C(=O)N(C)CCn3ccnc3C)no2)cc1C 11%, CCCCNc1c(-c2ccc(OC)c(Sc3ccc(OC)cc3)c2)nc2ccc(Cl)cn12 4.02%, CC1CCc2c(sc3nc4n(c(=O)c23)CCS4)C1 (centres undefined) 73.6%, Cc1ccc(C)c(S(=O)(=O)N2CCN(c3ncnc4sccc34)CC2)c1 -33.1%, COc1ccccc1-c1nnc2n1N=C(c1ccc(OC(F)F)c(OCC3CC3)c1)CS2 3.16%, CCCCOc1ccc(-c2nnc(-c3ccco3)o2)cc1 30.3%, O=C(Nc1nc(-c2cccnc2)cs1)c1ccccc1F 72.7%, Cc1cccc(NC(=O)c2ccc(S(=O)(=O)N(C)c3ccccc3)cc2)n1 1.38%, CCOC(=O)C(CO)NC(=O)C1(NC(C)=O)CCCC1 (centres undefined) (Ac-[Ac5c]-[ξS]-OEt) 14.3%, O=C(CCc1ccccc1)Nc1cccc(-c2nnc(-c3ccco3)o2)c1 10.8%, CC(=O)Nc1ccc(NC(=O)COC(=O)C2CCC(C(C)(C)C)CC2)cc1 (centres undefined) -0.038%, COc1ccc(CCNC(=O)c2ccccc2OCc2ccccc2)cc1 -7.11%, O=C(/C=C/c1ccc(Cl)cc1)Nc1ccc(S(=O)(=O)Nc2ncccn2)cc1 -11.3%, Oc1ccc(-c2nc3ccccc3nc2-c2ccc(O)cc2O)c(O)c1 -29.5%, COc1cc(O)c2c(=O)c3c(O)c(O)ccc3oc2c1OC 2.79%, COCCCNC(=S)NC(=O)c1ccccc1 17.9%, CCC(CO)Oc1cc(NCc2ccccc2)c2ncn(C3CCCC3)c2c1 (centres undefined) 9.77%, O=C(O)c1ccc(Cn2cnc3c(=S)nc[nH]c32)cc1 6.13%, O=S(=O)(Cc1ccc(Cl)cc1Cl)c1ccc(Cl)cc1 16.2%, COCCNC(=O)Cn1cc(C(=O)c2cccs2)c2ccccc21 7.95%, CC(C)c1ccc(C=NNc2ccc([N+](=O)[O-])cn2)cc1 16.4%, O=c1ccn([C@@H]2O[C@H](CNS(=O)(=O)c3cc4ccccc4s3)[C@@H](O)[C@H]2O)c(=O)[nH]1 -4.34%, CC(C)(C)OC(=O)N(Cc1ccccc1)Cc1ccc(OCc2cccc(NC(=O)c3ccccc3)c2)cc1 -13.4%, CCN(CC)S(=O)(=O)c1cccc(NC(=O)c2ccc(S(=O)(=O)N3CCCC3)cc2)c1 -10.8%, Cc1ccc(S(=O)(=O)N2CCN(C(=O)CN3C(=O)NC(C)(c4ccc(Cl)cc4)C3=O)CC2)c(C)c1 (centres undefined) 3.72%, Cc1ccc2nc(N3C(=O)C(O)=C(C(=O)c4ccco4)C3c3cccc(O)c3)sc2c1 (centres undefined) 10%, CC1(C)C[C@H]2C3=CCC4[C@@]5(C)CC[C@H](O)[C@](C)(CO)C5CC[C@@]4(C)[C@]3(C)C[C@@H](O)[C@@]2(CO)[C@@H](O)[C@@H]1O (some centres undefined) -11.2%, C[C@H](CO)N1C[C@H](C)[C@H](CN(C)CC2CC2)Oc2ccc(NC(=O)CCN3CCOCC3)cc2C1=O 4.29%, c1ccc(-c2nnc(SCc3nc4ccccc4[nH]3)o2)cc1 -11.4%, O=C(NN=Cc1ccc([N+](=O)[O-])cc1)C1CC1 17.3%

activation, active:
COC(=O)CCC(=O)N1CCCC(CO)(Cc2ccccc2)C1 (centres undefined) 94.6%, Cc1ccn(-c2cccc(-n3ccc(C)n3)n2)n1 119%, Cc1nc2cc(NCc3cccs3)ccc2n1C 90.7%, CC(C)(C)C(=O)c1cnc(Nc2ccccc2)s1 124%, COc1ccc(NC(=S)N2N=CCC2c2ccccc2)cc1 (centres undefined) 90.9%, COC(=O)c1cn(CC(=O)NCc2cccs2)c2ccccc12 81.5%, CCCn1nnc2sc3c(c2c1=O)CCC(C)C3 (centres undefined) 99.2%, COc1cc(OC)cc(-c2cc3ccc(F)cc3cn2)c1 111%, Nc1c(C(=O)Nc2ccc3c(c2)OCCO3)nnn1Cc1ccccc1 81.1%, CN(C)S(=O)(=O)c1ccc2oc(SCC(=O)Nc3ccccc3F)nc2c1 114%, COc1ccc(NC(=O)Nc2ccc3nsnc3c2)cc1 92.9%, c1csc(-c2nc(-c3ccncc3)no2)c1 113%, Cc1cc(C)c2nc(NC(=O)C3CCCO3)sc2c1 (centres undefined) 81.4%, Cc1ccc(OCc2cc(C(=O)N(C)CCc3ccccc3)no2)cc1C 111%, Nc1ccc(-c2nnc(-c3ccc(-c4ccccc4)cc3)o2)cc1 89.1%, COc1cccc2[nH]c(C(=O)NCCc3ccccc3)cc12 110%, Brc1ccccc1/C=N/Nc1nc2ccccc2o1 81.1%, CCc1c(C)c2ccc(OC3CCCCC3=O)cc2oc1=O (centres undefined) 92.6%, Cn1c(SCc2c(F)cccc2Cl)nnc1-c1cnccn1 90.4%, FC(F)(F)c1cccc(N/N=C/c2ccccc2)c1 88.5%, COc1ccc(Nc2ccc3ccccc3c2)cc1 101%, COc1ccc(-c2noc(-c3cccc(OC)c3OC)n2)cc1OC 88.3%
